This note sets out measurements from PubChem BioAssay (NCATS).

Inconclusive results are not listed. Active and inactive are the calls of the source. Calls come from the whole dose curve; as a rule, active = well fitted inhibition curve with a large enough effect; inconclusive = small, poorly fitted or top-dose-only effect; inactive = flat fitted curve, though single readings scatter.
% is set by controls: 0 for no effect and ±100 for the full control effect.

The target in the test is Glutathione peroxidase 1 (Homo sapiens) (UniProt P07203). Briefly: Primary qHTS Assay for Inhibitors of Recombinant Selenoprotein Glutathione Peroxidase 1 (GPX1) (AID 1845191). Note: nearly all actives have a fitted effect of over 65% in size. As to conditions: recombinant GPX1, GR-coupled NADPH fluorescence, 15 min; series mostly up to 48.8 µM; activity, negative = inhibition: at the top concentration. The essentials: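 NADPH consumption tracked by fluorescence at 340/450 nm between t=0 and t=15 min, room temperature. Final mix: 10 nM GPX1, 100 nM glutathione reductase, 1 mM GSH, 0.5 mM NADPH, 0.5 mM cumene hydroperoxide, 0.01% BSA; 30 min compound–enzyme preincubation.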
Sequence of Glutathione peroxidase 1 (Homo sapiens) (P07203 whole entry, looked up): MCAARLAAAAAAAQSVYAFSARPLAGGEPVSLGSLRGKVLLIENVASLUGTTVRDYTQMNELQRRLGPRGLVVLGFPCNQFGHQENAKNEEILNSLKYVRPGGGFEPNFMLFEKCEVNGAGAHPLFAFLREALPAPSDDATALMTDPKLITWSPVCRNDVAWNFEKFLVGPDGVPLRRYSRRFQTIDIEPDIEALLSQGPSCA
For orientation: In qHTS, concentration-response curves come from the screen itself.
Consider `Nc1ccccc1NC(=O)CCCCCCC(=O)Nc1ccccc1`, for which the result was inactive.

For the compound `C=C(NC(=O)C(=C)NC(=O)c1csc(C2=N[C@H]3c4csc(n4)[C@H]4NC(=O)c5csc(n5)[C@H]([C@@](C)(O)[C@@H](C)O)NC(=O)[C@H]5CSC(=N5)C(=CC)NC(=O)[C@H]([C@@H](C)O)NC(=O)c5csc(n5)[C@]3(CC2)NC(=O)[C@H](C)NC(=O)C(=C)NC(=O)[C@H](C)NC(=O)[C@H](C(C)CC)N[C@@H]2C=Cc3c([C@H](C)O)cc(nc3[C@H]2O)C(=O)O[C@@H]4C)n1)C(N)=O` (stereo partly drawn), the “activity, negative = inhibition” value was -18.4% (inactive).

On to `Cc1nc2c(C#N)c[nH]n2c(=O)c1C(C)C`, for which the “activity, negative = inhibition” value was -0.35% (inactive).
